Experimental data reported in PubChem BioAssay AID1645887 (National Center for Advancing Translational Sciences (NCATS), 2021).
“And” between values parts separate entries of the source, which are not always exact repeats. Equal entries are not always repeated. Out of some 16,000 compounds screened, about 40 (0.2%) were called active. Another 1% or so got no clear call; they are omitted. The call rests on the fitted dose curve; in most records, active means well fitted activation curve with a large enough effect; inconclusive means small, poorly fitted or top-dose-only effect, or another doubt; inactive means no such curve, though single readings can be large or run the other way. The entries come from a sample that favours actives as a whole. More than one record can exist for a structure, and the calls need not agree.

Target: Rap guanine nucleotide exchange factor 4 (Homo sapiens) (UniProt Q8WZA2)
Assay: Validation qHTS for agonist of cAMP-regulated guanine nucleotide exchange factor 4 (EPAC2);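 on activation: exchange makes BODIPY-GDP fluorescence drop when released from Rap1B; series mostly up to about 150 µM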
Settings: EPAC2 Rap1B BODIPY-GDP exchange, fluorescence; activation: active compounds read high
Summary of the method: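 Signal normalized against 6.5 mM cAMP as agonist control. Mix of EPAC2 (100 nM), RAP1B-BODIPY-GDP (250 nM) and GDP (50 uM) was read kinetically at 480/540 nm, every 5 min over 30 min, after 5 min room-temperature incubation with compound.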
On the % scale 0 is the no-effect control and ±100 the full control effect; potency means the concentration at half of the fitted maximal effect.

Rap guanine nucleotide exchange factor 4 (Homo sapiens), sequence (Q8WZA2 whole entry, looked up): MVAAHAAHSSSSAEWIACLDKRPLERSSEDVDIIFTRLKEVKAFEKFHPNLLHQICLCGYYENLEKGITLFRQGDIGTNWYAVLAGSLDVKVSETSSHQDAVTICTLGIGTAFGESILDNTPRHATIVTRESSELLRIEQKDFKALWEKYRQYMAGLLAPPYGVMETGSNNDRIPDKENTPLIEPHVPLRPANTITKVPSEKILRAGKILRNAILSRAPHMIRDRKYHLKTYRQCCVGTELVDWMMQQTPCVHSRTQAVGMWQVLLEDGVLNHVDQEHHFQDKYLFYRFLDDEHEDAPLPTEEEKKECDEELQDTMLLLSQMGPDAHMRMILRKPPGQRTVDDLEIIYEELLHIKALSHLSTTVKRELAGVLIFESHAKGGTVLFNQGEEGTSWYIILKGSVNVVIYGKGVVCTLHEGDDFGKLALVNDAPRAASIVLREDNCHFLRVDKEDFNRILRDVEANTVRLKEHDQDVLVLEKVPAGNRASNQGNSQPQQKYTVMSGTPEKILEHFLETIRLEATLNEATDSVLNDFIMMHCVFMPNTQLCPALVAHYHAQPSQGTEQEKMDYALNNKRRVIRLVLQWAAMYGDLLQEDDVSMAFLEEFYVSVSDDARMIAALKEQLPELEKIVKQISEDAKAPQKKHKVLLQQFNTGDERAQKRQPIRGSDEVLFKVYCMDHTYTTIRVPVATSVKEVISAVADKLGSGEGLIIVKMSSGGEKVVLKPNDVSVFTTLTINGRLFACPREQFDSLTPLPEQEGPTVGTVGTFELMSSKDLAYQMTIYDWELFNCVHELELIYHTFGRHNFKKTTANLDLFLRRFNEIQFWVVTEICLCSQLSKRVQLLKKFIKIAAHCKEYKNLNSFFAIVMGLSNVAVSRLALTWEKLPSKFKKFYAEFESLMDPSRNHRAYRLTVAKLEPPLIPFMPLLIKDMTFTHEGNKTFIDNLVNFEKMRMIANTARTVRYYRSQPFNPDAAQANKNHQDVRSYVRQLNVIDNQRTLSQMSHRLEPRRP

SMILES	activation	Potency
CCn1c(-c2ccccc2F)nc2cc(NC(C)=O)cc(C(=O)N3CCNC(=O)C3CC(=O)OC)c21 (stereo unspecified)	-2.82% (inactive)	–
CN(C)c1ccc(/C=C/c2ccnc3ccccc23)cc1[N+](=O)[O-]	-6.84% (inactive)	–
O=C(O)CCC(=O)OC[C@@H](NC(=O)C(Cl)Cl)C(O)c1ccc([N+](=O)[O-])cc1 (stereo partly specified)	-9.09% (inactive)	–
CC(C)NC(=O)N1CCC2(CC1)CCN(S(=O)(=O)c1ccccc1)CC2	-7.09% (inactive)	–
CNS(=O)(=O)Cc1ccc2[nH]cc(CCN(C)C)c2c1	-28% (inactive)	–
COCc1ccc(CN2CCOc3c(O)cc(-c4cc(C)c5ccc(F)cc5n4)cc3C2)o1	8.6% (inactive)	–
O=C(CNC(=O)c1cccnc1)c1ccc(F)cc1	-17.4% (inactive)	–
O=C1CCNCCN1[C@H](CO)c1ccccc1	-16.1% (inactive)	–
CC(=O)O[C@H]1C[C@H]2CC[C@@H]3[C@H]4C[C@@H]([N+]5(C)CCCCC5)[C@@H](OC(C)=O)[C@]4(C)CC[C@@H]3[C@@]2(C)C[C@@H]1[N+]1(C)CCCCC1	-8.62% (inactive)	–
COc1cccc(CNC(=O)c2c(OC)cc(=O)n3c2CCN(C(=O)c2csc(C)n2)CC3)c1	1.41% (inactive)	–
CCCN1CCC(=O)N([C@H](CSc2ccccc2)c2ccccc2)CC1	-10.4% (inactive)	–
OC(CN1CCCCC1)c1cc(-c2ccccc2)on1 (stereo unspecified)	8.32% (inactive)	–
CN(C)CCc1c[nH]c2ccc(CS(=O)(=O)N3CCCC3)cc12	-8.07% (inactive)	–
O=C(c1ccncc1)N1CCC2(CCCN(c3ccc(-c4ccccc4)cc3)C2)CC1	-3.07% (inactive)	–
C=C1Cc2c(Cl)cc3[nH]c4c5c3c2[C@@]2(O)[C@@H]1C[C@@H]2C(C)(C)O[C@H]5[C@@H]1CC[C@@]2(O)[C@@]35O[C@@H]3[C@@H](O)[C@@H](C(=O)O)O[C@H]5CC[C@]2(C)[C@@]41C	-9.97% (inactive)	–
COc1cccc(Nc2ncc3nc(C)c(=O)n(C[C@H]4CCCO4)c3n2)c1	-13.4% (inactive)	–
COc1ccc(N2C(=O)[C@@H]3C[C@H]2CN3Cc2ccc3nccnc3c2)cc1Cl	-3.06% (inactive)	–
COc1cccc2c1C(=O)c1c(O)c3c(c(O)c1C2=O)C[C@@](O)(C(C)=O)C[C@@H]3O[C@H]1C[C@H](N)[C@H](O)[C@H](C)O1	–	100 µM (active)
COc1cccc(-c2ccc3ncnc(NCc4cccnc4)c3c2)c1	-11% (inactive)	–
COc1ncc2nc(C)c(=O)n(Cc3cccs3)c2n1	-6.26% (inactive)	–
CC(C)NC(=O)[C@@H]1C[C@@H](Sc2ccccn2)CN1C1CCN(C)CC1	-0.85% (inactive)	–
FC(F)OC(Cl)C(F)(F)F (stereo unspecified)	–	31.6 µM (active)
COC(=O)C1C(O)CC[C@@H]2CN3CCc4c([nH]c5ccccc45)C3C[C@@H]12 (stereo partly specified)	-7.23% (inactive) and -17.2% (inactive)	–
CN(C)c1ccc(/C=C/c2c3ccccc3nc3ccccc23)cc1	-14.9% (inactive)	–
CC1(S(=O)(=O)O)CC(=O)c2ccccc2C1=O (stereo unspecified)	3.25% (inactive)	–

SMILES	activation	Potency
COc1ccccc1CNc1ccnc(-c2ccoc2)n1	-10.4% (inactive)	–
Cc1cc(CC(=O)O)c(C)n1-c1ccc(Cl)cc1	-0.347% (inactive)	–
Cc1oc(-c2ccccc2NC(=O)c2ccccc2)nc1CNC(=O)C1CC(=O)OC12CCCCC2 (stereo unspecified)	-5.24% (inactive)	–
COc1ccccc1-c1nccc(NCc2ccccc2)n1	-0.806% (inactive)	–
COc1ccc2[nH]cc(CCNc3nc(-c4c(C)noc4C)nc4ccccc34)c2c1	6.86% (inactive)	–
NC(=S)c1ccc[n+]([C@@H]2O[C@@H](COP(=O)([O-])OP(=O)(O)OC[C@H]3O[C@@H](n4cnc5c(N)ncnc54)[C@H](OP(=O)(O)O)[C@@H]3O)C(O)C2O)c1 (stereo partly specified)	-34.4% (inactive)	–
COc1cccc(Nc2ncc3nc(C)c(=O)n(-c4ccccc4)c3n2)c1	-17% (inactive)	–
COc1cccc2c1C(=O)c1c(O)c3c(c(O)c1C2=O)C[C@@](O)(C(=O)CO)C[C@@H]3O[C@H]1C[C@H](N)[C@H](O[C@@H]2CCCCO2)[C@H](C)O1	1.58% (inactive)	–
CCNc1ncc2nc(-c3cccs3)c(=O)n(CCc3ccccc3)c2n1	-14% (inactive)	–
COCCn1c(=O)c(-c2ccc(F)cc2)nc2cnc(Nc3cccc(OC)c3)nc21	6.42% (inactive)	–
N#CCCn1c(=O)c(-c2cccs2)nc2cnc(Nc3ccccc3)nc21	-2.03% (inactive)	–
CN(C)c1ccc(/C=C/c2ccc3cc(N(C)C)ccc3n2)cc1	0.661% (inactive)	–
N#Cc1ccccc1-c1ccc2ncnc(NCc3ccccc3)c2c1	-0.93% (inactive)	–
COc1cccc(Cn2c(=O)c(-c3ccc(F)cc3)nc3cnc(N4CCNCC4)nc32)c1	12.8% (inactive)	–
COC(=O)C1[C@H]2SC(C)(C)C(C(=O)OC)N2C(=O)N1Cc1ccccc1 (stereo partly specified)	-17.5% (inactive)	–
OC(C1=C/C(=C\c2ccncc2)c2ccccc21)c1ccncc1 (stereo unspecified)	-21.2% (inactive)	–
Cc1cc2nc3c(=O)[nH]c(=O)nc-3n(CC(O)C(O)C(O)CO)c2cc1C (stereo unspecified)	–	89.1 µM (active)
O=C(NCc1ccncc1)c1cnn(-c2nccc(-c3cccs3)n2)c1C1CC1	-7.47% (inactive)	–
CC[C@@]1(O)C(=O)OCc2c1cc1n(c2=O)Cc2cc3c(CN(C)C)c(O)ccc3nc2-1	–	89.1 µM (active)
CC(=O)Oc1ccc2c(c1)CC[C@@H]1[C@@H]2CC[C@]2(C)[C@@H](O)CC[C@@H]12	–	44.7 µM (active)
CC(=O)NCC(=O)NCC1Cc2cc(C)cc(-c3ccccn3)c2O1 (stereo unspecified)	0.493% (inactive)	–
CC(C)C[C@@H](CSc1ccccc1)N1CCN(C)CCC1=O	-9.44% (inactive)	–
Nc1cc(N)cc(N)c1	–	50.1 µM (active)
COc1ccccc1C1CN(CCNC(=O)c2ccc3c(c2)OCCO3)Cc2ccccc2O1 (stereo unspecified)	10.6% (inactive)	–
Cc1cccc(CN2Cc3cccc4c3[C@H](C=CC4)CC2=O)c1	-35.8% (inactive)	–

SMILES	activation	Potency
CCOC(=O)Nc1ccc(NCc2ccc(F)cc2)nc1N	–	112 µM (active)
COc1ccc(C(=O)N2CCC[C@@]3(CCN(c4ncccn4)C3)C2)cc1	-15.1% (inactive)	–
COc1ccccc1CNc1ncncc1-c1ccccc1CN(C)C	-6.39% (inactive)	–
Cc1nc(NCc2c(F)cccc2F)sc1-c1ccn(CCN2CCOCC2)n1	-13.4% (inactive)	–
OCCN(CCO)c1ccc(/C=C/c2ccnc3ccccc23)cc1	-44.7% (inactive)	–
CC[C@@]1(O)C[C@H](O[C@H]2C[C@H](N(C)C)[C@H](O[C@H]3C[C@H](O)[C@H](O[C@H]4CCC(=O)[C@H](C)O4)[C@H](C)O3)[C@H](C)O2)c2c(cc3c(c2O)C(=O)c2c(O)cccc2C3=O)[C@H]1C(=O)OC	26% (inactive)	–
Cc1noc(C)c1-c1nccc(NC2CC2)n1	-2.86% (inactive)	–
COc1cc(/C(C)=C/c2ccccc2)c2c(c1)oc1ccccc12	-19% (inactive)	–
CN(C)c1ncnc2ccc(-c3cccc(C#N)c3)cc12	-0.384% (inactive)	–
CCCCCCC[n+]1ccc(/C=C/c2c(C)[nH]c3ccccc23)cc1	–	25.1 µM (active)
CN(CCO)C(=O)c1cn(C2CCCN(Cc3ccc(C(F)(F)F)cc3)C2)nn1 (stereo unspecified)	-15.8% (inactive)	–
O.O.O.O.O.O.O.O=S(=O)([O-])[O-].[Co+2]	-48.9% (inactive)	–
Cc1cc2nc3c(=O)[nH]c(=O)nc-3n(C[C@H](O)[C@H](O)[C@H](O)COP(=O)(O)OP(=O)(O)OC[C@H]3O[C@@H](n4cnc5c(N)ncnc54)[C@H](O)[C@@H]3O)c2cc1C	–	89.1 µM (active)
CC[C@@]1(O)C(=O)OCc2c1cc1n(c2=O)Cc2cc3cc(O)ccc3nc2-1	-2.34% (inactive) and 12.4% (inactive)	–
COc1ccc(-c2nc3cnc(OC)nc3n(C[C@H]3CCCO3)c2=O)cc1	-6.48% (inactive)	–
O=C(NCc1nnc2n1CCN(C(=O)c1cccc(Cl)c1)CC2)C1CC1	-2.97% (inactive)	–
CC(=O)[C@]1(O)Cc2c(O)c3c(c(O)c2[C@@H](O[C@H]2C[C@H](N)[C@H](O)[C@H](C)O2)C1)C(=O)c1ccccc1C3=O	–	100 µM (active)
O=C(O)c1cccc(/C=C2/C[C@@H]3[C@@H](/C=C/[C@@H](O)C4CCCCC4)[C@H](O)C[C@@H]3O2)c1	15.9% (inactive)	–
CCCCCCC[n+]1ccc(/C=C/c2c(C)[nH]c3ccccc23)c2ccccc21	-18.3% (inactive)	–
O=c1oc2c(O)c(O)cc3c(=O)oc4c(O)c(O)cc1c4c23	0.203% (inactive)	126 µM (active)
Cc1noc(C)c1-c1nc(NCc2cccnc2)c2ccccc2n1	-6.22% (inactive)	–
CC[C@@]1(O)C(=O)OCc2c1cc1n(c2=O)Cc2cc3c([N+](=O)[O-])cccc3nc2-1	5.92% (inactive)	–
COC(=O)C(O)C1C(C)(C)C(OC(C)=O)C2CC3=C4CC(=O)OC(c5ccoc5)[C@]4(C)CCC3[C@@]1(C)C2=O (stereo partly specified)	-10.7% (inactive)	–
COc1ccc(CN([C@H](CO)CC(C)C)S(=O)(=O)N(Cc2ccccc2)[C@H](CO)CC(C)C)cc1	-27.3% (inactive)	–
CC(=O)N[C@@H]1C(O[C@H]2O[C@H](C(=O)O)C(O)[C@H](O)[C@H]2O)[C@H](O)[C@@H](CO)O[C@H]1O[C@@H]1C(C(=O)O)O[C@@H](O[C@H]2[C@H](O)[C@@H](CO)OC(O)[C@@H]2NC(C)=O)[C@H](O)[C@H]1O (stereo partly specified)	-11.1% (inactive)	–

SMILES	activation	Potency
Cc1ccc(N)cc1O	2.89% (inactive)	–
C[C@@H](N)CCCP(=O)(O)O	-1.34% (inactive)	–
Cn1c(C(c2cc3ccccc3n2C)c2cc3ccccc3n2C)cc2ccccc21	11.4% (inactive)	–
Cc1cccnc1-c1cccc2c1OC(CNC(=O)C(=O)c1ccccc1)C2 (stereo unspecified)	-7.04% (inactive)	–
OCC1OC(n2cnc3c(Cl)nc(Cl)nc32)C(O)C1O (stereo unspecified)	-15.7% (inactive)	–
COc1c(O)cc2c(=O)oc3c(OC)c(O)cc4c(=O)oc1c2c34	-13.8% (inactive)	–
COc1ccccc1CCNc1ncnc2sc(C(=O)N3CCCC3)c(C)c12	-2.93% (inactive)	–
Oc1cc(-c2nc3ccccc3s2)cc2c1OCCN(Cc1cccn1-c1ccccn1)C2	7.3% (inactive)	–
CC(C)C[C@@H](CC#N)N1CCN(Cc2ccccc2)CCC1=O	-11.1% (inactive)	–
C[n+]1c2cc(N)ccc2cc2ccc(N)cc21 (tested in a mixture with another compound)	–	22.4 µM (active)
CC(C)CN1CCC2(CC1)CCN(C(=O)c1ccco1)CC2	-7.83% (inactive)	–
CN(C)Cc1ccccc1-c1cncnc1NCc1ccccc1	-18.5% (inactive)	–
[C-]#[N+]c1cc(-c2ccncc2)c(C)[nH]c1=O	-4.45% (inactive)	–
CC1CN(c2cc3c(cc2F)c(=O)c(C(=O)O)cn3-c2ccc(F)cc2F)CCN1 (stereo unspecified)	-22.2% (inactive)	–
N#Cc1ccc(CN2CC[C@@]3(CCCN(C(=O)c4ccco4)C3)C2)cc1	-12.3% (inactive)	–
C=C1CCC(OC(C)=O)/C(C)=C/CC2[C@H]1CC2(C)C (stereo partly specified)	-15.7% (inactive)	–
CC(C)C(C)/C=C/C(C)C1CCC2C3=CCC4CC(=O)CC[C@@]4(C)C3CC[C@]21C (stereo partly specified)	0.449% (inactive)	–
CCOC(=O)c1c[nH]c2cc(OCC(C)C)c(OCC(C)C)cc2c1=O	-9.73% (inactive)	–
CCCN(CCC)c1ccc(/C=C/c2ccnc3ccccc23)cc1	–	100 µM (active)
CN(C)C(=O)c1ccc(-c2nc(N3CCOCC3)c3ccccc3n2)cc1	-5.48% (inactive)	–
Cc1c(C(=O)NCCCc2ccncc2)cnn1-c1nccc(-c2ccccc2F)n1	-21.1% (inactive)	–
O=C(c1cccc(F)c1)N1CCC2(CC1)CN(c1ccccc1)C2	4.44% (inactive)	–
Nc1ccc(O)cc1	25.8% (inactive) and 23.8% (inactive)	–
O=C(O)COc1ccc(CCNS(=O)(=O)c2ccccc2)s1	2.15% (inactive)	–
Nc1ncnc2c1ncn2[C@@H]1O[C@H](COP(=O)(O)OP(=O)(O)OP(=O)(O)O)[C@@H](O)[C@H]1O	1.95% (inactive)	–
